Biological target: AgAbp1
Experiment: SPOT peptide array binding signal intensity (averaged, normalized) (arbitrary units (background-subtracted, floor 0; scale differs between SH3 domains)); higher = stronger binding of the SH3 domain to the peptide
Procedure, shortened: (§1)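 Cellulose membranes carried synthetic 15-mer peptides with cysteines swapped for serines. These were incubated overnight at 4°C with 10 μg/ml of GST-fused SH3 domains from four yeast species in TBS-based blocking buffer. Binding signal, detected with anti-GST antibody and quantified in Genespotter, is the normalized, background-subtracted spot intensity averaged over replicates, in arbitrary units specific to each domain.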

Row | Binder | SPOT peptide array binding signal intensity
1 | NSVPIMPTLPPRPYI | ≤ 0

Biological target: AgBbc1
Experiment: as above
Procedure, shortened: as §1

Row | Binder | SPOT peptide array binding signal intensity
2 | NSVPIMPTLPPRPYI | 394

Biological target: AgBem1-D1
Experiment: as above
Procedure, shortened: as §1

Row | Binder | SPOT peptide array binding signal intensity
3 | NSVPIMPTLPPRPYI | 102

Biological target: AgBzz1-D1
Experiment: as above
Procedure, shortened: as §1

Row | Binder | SPOT peptide array binding signal intensity
4 | NSVPIMPTLPPRPYI | 21

Biological target: AgBzz1-D2
Experiment: as above
Procedure, shortened: as §1

Row | Binder | SPOT peptide array binding signal intensity
5 | NSVPIMPTLPPRPYI | ≤ 0

Biological target: AgCyk3
Experiment: as above
Procedure, shortened: as §1

Row | Binder | SPOT peptide array binding signal intensity
6 | NSVPIMPTLPPRPYI | 9.5

Biological target: AgFus1
Experiment: as above
Procedure, shortened: as §1

Row | Binder | SPOT peptide array binding signal intensity
7 | NSVPIMPTLPPRPYI | 20.5

Biological target: AgHof1
Experiment: as above
Procedure, shortened: as §1

Row | Binder | SPOT peptide array binding signal intensity
8 | NSVPIMPTLPPRPYI | 118

Biological target: AgHse1
Experiment: as above
Procedure, shortened: as §1

Row | Binder | SPOT peptide array binding signal intensity
9 | NSVPIMPTLPPRPYI | 320

Biological target: AgLsb1
Experiment: as above
Procedure, shortened: as §1

Row | Binder | SPOT peptide array binding signal intensity
10 | NSVPIMPTLPPRPYI | 26

Biological target: AgLsb4
Experiment: as above
Procedure, shortened: as §1

Row | Binder | SPOT peptide array binding signal intensity
11 | NSVPIMPTLPPRPYI | 2370

Biological target: AgMyo5
Experiment: as above
Procedure, shortened: as §1

Row | Binder | SPOT peptide array binding signal intensity
12 | NSVPIMPTLPPRPYI | 71.5

Biological target: AgNbp2
Experiment: as above
Procedure, shortened: as §1

Row | Binder | SPOT peptide array binding signal intensity
13 | NSVPIMPTLPPRPYI | 192

Biological target: AgRvs167
Experiment: as above
Procedure, shortened: as §1

Row | Binder | SPOT peptide array binding signal intensity
14 | NSVPIMPTLPPRPYI | 50.2

Biological target: AgSho1
Experiment: as above
Procedure, shortened: as §1

Row | Binder | SPOT peptide array binding signal intensity
15 | NSVPIMPTLPPRPYI | 21

Biological target: AgSla1-D1-D2
Experiment: as above
Procedure, shortened: as §1

Row | Binder | SPOT peptide array binding signal intensity
16 | NSVPIMPTLPPRPYI | ≤ 0

Biological target: AgSla1-D3
Experiment: as above
Procedure, shortened: as §1

Row | Binder | SPOT peptide array binding signal intensity
17 | NSVPIMPTLPPRPYI | ≤ 0

Biological target: CaAbp1-D1
Experiment: as above
Procedure, shortened: as §1

Row | Binder | SPOT peptide array binding signal intensity
18 | NSVPIMPTLPPRPYI | ≤ 0

Biological target: CaAbp1-D2
Experiment: as above
Procedure, shortened: as §1

Row | Binder | SPOT peptide array binding signal intensity
19 | NSVPIMPTLPPRPYI | 5

Biological target: CaBbc1
Experiment: as above
Procedure, shortened: as §1

Row | Binder | SPOT peptide array binding signal intensity
20 | NSVPIMPTLPPRPYI | 1090

Biological target: CaBem1-D1
Experiment: as above
Procedure, shortened: as §1

Row | Binder | SPOT peptide array binding signal intensity
21 | NSVPIMPTLPPRPYI | 162

Biological target: CaBzz1-D1
Experiment: as above
Procedure, shortened: as §1

Row | Binder | SPOT peptide array binding signal intensity
22 | NSVPIMPTLPPRPYI | 103

Biological target: CaBzz1-D2
Experiment: as above
Procedure, shortened: as §1

Row | Binder | SPOT peptide array binding signal intensity
23 | NSVPIMPTLPPRPYI | 3

Biological target: CaCyk3
Experiment: as above
Procedure, shortened: as §1

Row | Binder | SPOT peptide array binding signal intensity
24 | NSVPIMPTLPPRPYI | 120

Biological target: CaFus1
Experiment: as above
Procedure, shortened: as §1

Row | Binder | SPOT peptide array binding signal intensity
25 | NSVPIMPTLPPRPYI | 293

Biological target: CaHof1
Experiment: as above
Procedure, shortened: as §1

Row | Binder | SPOT peptide array binding signal intensity
26 | NSVPIMPTLPPRPYI | 15

Biological target: CaHse1
Experiment: as above
Procedure, shortened: as §1

Row | Binder | SPOT peptide array binding signal intensity
27 | NSVPIMPTLPPRPYI | 310

Biological target: CaLsb1
Experiment: as above
Procedure, shortened: as §1

Row | Binder | SPOT peptide array binding signal intensity
28 | NSVPIMPTLPPRPYI | 3.25

Biological target: CaLsb4
Experiment: as above
Procedure, shortened: as §1

Row | Binder | SPOT peptide array binding signal intensity
29 | NSVPIMPTLPPRPYI | 2280

Biological target: CaMyo5
Experiment: as above
Procedure, shortened: as §1

Row | Binder | SPOT peptide array binding signal intensity
30 | NSVPIMPTLPPRPYI | 27.5

Biological target: CaNbp2
Experiment: as above
Procedure, shortened: as §1

Row | Binder | SPOT peptide array binding signal intensity
31 | NSVPIMPTLPPRPYI | 400

Biological target: CaRvs167
Experiment: as above
Procedure, shortened: as §1

Row | Binder | SPOT peptide array binding signal intensity
32 | NSVPIMPTLPPRPYI | 423

Biological target: CaRvs167-3
Experiment: as above
Procedure, shortened: as §1

Row | Binder | SPOT peptide array binding signal intensity
33 | NSVPIMPTLPPRPYI | ≤ 0

Biological target: CaSho1
Experiment: as above
Procedure, shortened: as §1

Row | Binder | SPOT peptide array binding signal intensity
34 | NSVPIMPTLPPRPYI | 260

Biological target: CaSla1-D1-D2
Experiment: as above
Procedure, shortened: as §1

Row | Binder | SPOT peptide array binding signal intensity
35 | NSVPIMPTLPPRPYI | 52

Biological target: CaSla1-D3
Experiment: as above
Procedure, shortened: as §1

Row | Binder | SPOT peptide array binding signal intensity
36 | NSVPIMPTLPPRPYI | 46

Biological target: ScAbp1
Experiment: as above
Procedure, shortened: as §1

Row | Binder | SPOT peptide array binding signal intensity
37 | NSVPIMPTLPPRPYI | ≤ 0

Biological target: ScBbc1
Experiment: as above
Procedure, shortened: as §1

Row | Binder | SPOT peptide array binding signal intensity
38 | NSVPIMPTLPPRPYI | 128

Biological target: ScBem1-D1
Experiment: as above
Procedure, shortened: as §1

Row | Binder | SPOT peptide array binding signal intensity
39 | NSVPIMPTLPPRPYI | ≤ 0

Biological target: ScBzz1-D1
Experiment: as above
Procedure, shortened: as §1

Row | Binder | SPOT peptide array binding signal intensity
40 | NSVPIMPTLPPRPYI | 3

Biological target: ScBzz1-D2
Experiment: as above
Procedure, shortened: as §1

Row | Binder | SPOT peptide array binding signal intensity
41 | NSVPIMPTLPPRPYI | 1

Biological target: ScCyk3
Experiment: as above
Procedure, shortened: as §1

Row | Binder | SPOT peptide array binding signal intensity
42 | NSVPIMPTLPPRPYI | ≤ 0

Biological target: ScFus1
Experiment: as above
Procedure, shortened: as §1

Row | Binder | SPOT peptide array binding signal intensity
43 | NSVPIMPTLPPRPYI | 40.5

Biological target: ScHof1
Experiment: as above
Procedure, shortened: as §1

Row | Binder | SPOT peptide array binding signal intensity
44 | NSVPIMPTLPPRPYI | 252

Biological target: ScHse1
Experiment: as above
Procedure, shortened: as §1

Row | Binder | SPOT peptide array binding signal intensity
45 | NSVPIMPTLPPRPYI | 26.5

Biological target: ScLsb1
Experiment: as above
Procedure, shortened: as §1

Row | Binder | SPOT peptide array binding signal intensity
46 | NSVPIMPTLPPRPYI | 380

Biological target: ScLsb2
Experiment: as above
Procedure, shortened: as §1

Row | Binder | SPOT peptide array binding signal intensity
47 | NSVPIMPTLPPRPYI | 128

Biological target: ScLsb3
Experiment: as above
Procedure, shortened: as §1

Row | Binder | SPOT peptide array binding signal intensity
48 | NSVPIMPTLPPRPYI | 3460

Biological target: ScLsb4
Experiment: as above
Procedure, shortened: as §1

Row | Binder | SPOT peptide array binding signal intensity
49 | NSVPIMPTLPPRPYI | 2610

Biological target: ScMyo3
Experiment: as above
Procedure, shortened: as §1

Row | Binder | SPOT peptide array binding signal intensity
50 | NSVPIMPTLPPRPYI | 668

Biological target: ScMyo5
Experiment: as above
Procedure, shortened: as §1

Row | Binder | SPOT peptide array binding signal intensity
51 | NSVPIMPTLPPRPYI | 107

Biological target: ScNbp2
Experiment: as above
Procedure, shortened: as §1

Row | Binder | SPOT peptide array binding signal intensity
52 | NSVPIMPTLPPRPYI | 210

Biological target: ScPex13
Experiment: as above
Procedure, shortened: as §1

Row | Binder | SPOT peptide array binding signal intensity
53 | NSVPIMPTLPPRPYI | 1530

Biological target: ScRvs167
Experiment: as above
Procedure, shortened: as §1

Row | Binder | SPOT peptide array binding signal intensity
54 | NSVPIMPTLPPRPYI | 834

Biological target: ScSho1
Experiment: as above
Procedure, shortened: as §1

Row | Binder | SPOT peptide array binding signal intensity
55 | NSVPIMPTLPPRPYI | 154

Biological target: ScSla1-D1-D2
Experiment: as above
Procedure, shortened: as §1

Row | Binder | SPOT peptide array binding signal intensity
56 | NSVPIMPTLPPRPYI | 2

Biological target: ScSla1-D3
Experiment: as above
Procedure, shortened: as §1

Row | Binder | SPOT peptide array binding signal intensity
57 | NSVPIMPTLPPRPYI | 72

Biological target: SpAbp1-D1
Experiment: as above
Procedure, shortened: as §1

Row | Binder | SPOT peptide array binding signal intensity
58 | NSVPIMPTLPPRPYI | ≤ 0

Biological target: SpBbc1
Experiment: as above
Procedure, shortened: as §1

Row | Binder | SPOT peptide array binding signal intensity
59 | NSVPIMPTLPPRPYI | 50

Biological target: SpBzz1-D1
Experiment: as above
Procedure, shortened: as §1

Row | Binder | SPOT peptide array binding signal intensity
60 | NSVPIMPTLPPRPYI | 78

Biological target: SpBzz1-D2
Experiment: as above
Procedure, shortened: as §1

Row | Binder | SPOT peptide array binding signal intensity
61 | NSVPIMPTLPPRPYI | 0.5

Biological target: SpCyk3
Experiment: as above
Procedure, shortened: as §1

Row | Binder | SPOT peptide array binding signal intensity
62 | NSVPIMPTLPPRPYI | 6

Biological target: SpHof1
Experiment: as above
Procedure, shortened: as §1

Row | Binder | SPOT peptide array binding signal intensity
63 | NSVPIMPTLPPRPYI | 6.5

Biological target: SpHof1-2
Experiment: as above
Procedure, shortened: as §1

Row | Binder | SPOT peptide array binding signal intensity
64 | NSVPIMPTLPPRPYI | 34.5

Biological target: SpHof1-3
Experiment: as above
Procedure, shortened: as §1

Row | Binder | SPOT peptide array binding signal intensity
65 | NSVPIMPTLPPRPYI | 18.8

Biological target: SpHse1
Experiment: as above
Procedure, shortened: as §1

Row | Binder | SPOT peptide array binding signal intensity
66 | NSVPIMPTLPPRPYI | 214

Biological target: SpLsb1
Experiment: as above
Procedure, shortened: as §1

Row | Binder | SPOT peptide array binding signal intensity
67 | NSVPIMPTLPPRPYI | 523

Biological target: SpLsb4
Experiment: as above
Procedure, shortened: as §1

Row | Binder | SPOT peptide array binding signal intensity
68 | NSVPIMPTLPPRPYI | 4060

Biological target: SpMyo1
Experiment: as above
Procedure, shortened: as §1

Row | Binder | SPOT peptide array binding signal intensity
69 | NSVPIMPTLPPRPYI | 378

Biological target: SpNbp2
Experiment: as above
Procedure, shortened: as §1

Row | Binder | SPOT peptide array binding signal intensity
70 | NSVPIMPTLPPRPYI | 76.5

Biological target: SpPex13
Experiment: as above
Procedure, shortened: as §1

Row | Binder | SPOT peptide array binding signal intensity
71 | NSVPIMPTLPPRPYI | 25

Biological target: SpRvs167
Experiment: as above
Procedure, shortened: as §1

Row | Binder | SPOT peptide array binding signal intensity
72 | NSVPIMPTLPPRPYI | 1070

Biological target: SpSla1-D1-D2
Experiment: as above
Procedure, shortened: as §1

Row | Binder | SPOT peptide array binding signal intensity
73 | NSVPIMPTLPPRPYI | ≤ 0

Biological target: SpSla1-D3
Experiment: as above
Procedure, shortened: as §1

Row | Binder | SPOT peptide array binding signal intensity
74 | NSVPIMPTLPPRPYI | 21.5

— the supplement of paper PMC4466140
